The values below come from the supplement of paper PMC10338343.

± gives the standard deviation.

For one test, the system named is EfPiwi piRISC loaded with L1MC piRNA (26 nt). Description: pre-steady-state target cleavage rate (min^-1); auxiliary factor: none (no Gtsf1); guide: L1MC piRNA 5'p-UAACUAAAUACUAUGCAAGCUGUAGG; higher = faster piRNA-guided slicing of the target. In outline:
(§1)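 In this Cleave-'n-Seq assay, uncleaved targets were sequenced and normalised to depth and to weakly complementary targets. They came from a transcribed, DNA-blocked target RNA library […] mixed with 1 nM active affinity-purified piRISC carrying one synthetic guide, with or without 500 nM GTSF1 partner protein, in HEPES–potassium acetate buffer at 33 °C for 0–8 or 0–960 min. After three trials were pooled and k3 was capped at 0.0001 min^-1, the pre-steady-state cleavage rate was obtained from a burst-and-steady-state fit.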
On to UCCUGGAUGUCGAAGCAUAGUAUUUACUAA, for which the “pre-steady-state target cleavage rate” value is less than 0.0001.
The same measure, in the same setting: the value for UCCUGGUACAGCUUGGUAAGUAUUUACAAA was less than 0.0001.
As for UCCUGGAUGUCGAUGCAUUGUAUUAAGUUA, the “pre-steady-state target cleavage rate” value is less than 0.0001.
Same read-out and setting: the value for UCCUGGAUGUCGAACCAUAGUAUUUCAGUUA was less than 0.0001; that for UCCUGGAUGUCGAACGUAUCUAUUCAGUUA was less than 0.0001.
Turning to UCCUGGAUGUCGAUGCAUAGAAUUUAGUAA, the “pre-steady-state target cleavage rate” value is less than 0.0001.
As for UCCUGGAUGUGCUUGCAUACAUUUUAGUAA, the “pre-steady-state target cleavage rate” value was less than 0.0001.
Still for that read-out and setting: the value for UCCUGGAUCAGGAAGCAUAGUAUUUUCAAA was less than 0.0001; that for UCCUGGAUGUCGAUGCAUUGAAUUUAGUUA was less than 0.0001; that for UCCUGGAUGUCGAAGAAUAGUAUUUAGUUA was less than 0.0001.
The same measure, in the same setting: the value for UCCUGGAUGUCGAACGUAUCUAUUUACAUA was less than 0.0001; that for UCCUGGAUGUCGAACGUAAGUAUUUAGUCA was less than 0.0001; that for UCCUGGAUGUCGAAGCAUAGAUAUUUAGUUA was less than 0.0001.
In the case of UCCUGGAUGUCGAACGUAAUGUAUUUAGUUA, the “pre-steady-state target cleavage rate” value was less than 0.0001.
As for UCCUGGAUGUCGAACGUAAGAUUUAGUUA, the “pre-steady-state target cleavage rate” value is less than 0.0001.
Still for that read-out and setting: next, UCCUGGAUGUCGUUGCAUAGUAUUUAGCUA: less than 0.0001; UCCUGGAUGUCGAACGUUUGUAAUUAGUUA: less than 0.0001; UCCUGGAUGUCGUUGCAUAGUAUAUAGAUA: less than 0.0001.
For UCCUGGAUGUCGAAGCAAAGUAUUUACUUA, the “pre-steady-state target cleavage rate” value was less than 0.0001.
With UCCUGGAUGUCGAAGCAUAGUUUUUAGAUA, the “pre-steady-state target cleavage rate” value was less than 0.0001.
For the sequence UCCUGGAUGUCGAAGGAUAGUAUUUAGUUA, the “pre-steady-state target cleavage rate” value was less than 0.0001.
Regarding UCCUGGAACAGCUUGCAUUCUAUUUACAAA, the “pre-steady-state target cleavage rate” value was less than 0.0001.
The same measure, in the same setting: the value for UCCUGGAUGUCGAACGUAUGAAUUUAGAUA was less than 0.0001; that for UCCUGGAUGUCGAACGUAUGUAUAUUAGUUA was less than 0.0001; that for UCCUGGAUGUCGAACGAAGUAUUUAGUUA was less than 0.0001.
For UCCUGGAUGUCGAAGCAUAGUUUUUACUUA, the “pre-steady-state target cleavage rate” value is less than 0.0001.
UCCUGGAUGUCGUUGCAUAGAUAUUAGUUA: the “pre-steady-state target cleavage rate” value is less than 0.0001.
Consider UCCUGGAUCAGCUUGGAUAGUAUUUACAAA, for which the “pre-steady-state target cleavage rate” value is less than 0.0001.
For the sequence UCCUGGAUGUCGAAGCAUAGUAUAUACUUA, the “pre-steady-state target cleavage rate” value is less than 0.0001.
Still for that read-out and setting: the value for UCCUGGAUGUCGAAGCAAAGUAUUUAGAUA was less than 0.0001.
On to UCCUGGAUGUCGAACGUUAGUAUUUAUGUUA, for which the “pre-steady-state target cleavage rate” value is less than 0.0001.
On to UCCUGGAUGUCGAACGUAUGUGAUUUAGUUA, for which the “pre-steady-state target cleavage rate” value is less than 0.0001.
Same read-out and setting: the value for UCCUGGAUGUCGAACGUUAGUUUUUUGUUA was less than 0.0001; that for “UCCUGGAUGUCGAACGUUAGUAUUUAGUUU [g2:g13:cont:t1U]” was less than 0.0001.

The test system of a further test is EfPiwi piRISC loaded with piRNA #1 (26 nt). Description: pre-steady-state target cleavage rate (min^-1); auxiliary factor: 500 nM Ephydatia muelleri Gtsf1; guide: piRNA #1 5'p-UGAGGUAGUAGGUUGUAUAGUAUCCA; MIWI and MILI are mouse PIWI proteins and EfPiwi is from a freshwater sponge; tags in brackets are library labels; higher = faster piRNA-guided slicing of the target. An outline of the steps: as §1
For the sequence GGAGACCUAACUAUAACAACCUACUACCUCA, the “pre-steady-state target cleavage rate” value worked out at 0.00912 ± 0.005.
For GGAGUCGAUACUAUACAACCUACUACCUCA, the “pre-steady-state target cleavage rate” value is 0.106 ± 0.034.
Still for that read-out and setting: the value for GGAGACCUAUCUAUACAUCCUACUACCUCA was 0.00738 ± 0.0031.
Take GGAGAGGAUACUAUACAACCUAGUAGCUCA: the “pre-steady-state target cleavage rate” value was 0.00479 ± 0.0019.
Consider GGAGUGGAUACUAUACAACCUUCUACCUCA, for which the “pre-steady-state target cleavage rate” value worked out at 0.0116 ± 0.0048.
As for GGAGACGAUACUUUACAACCUACUACCUGA, the “pre-steady-state target cleavage rate” value is 0.00356 ± 0.0024.
